Screening results deposited in PubChem BioAssay by Broad Institute.
Sampled rows, rich in hits. Any-hit rate of the full collection: about 6.7%.
Pf Dd2 inh = P. falciparum Dd2 growth inhibition. activity change, % at 10 µM. SYBR Green, 72 h; stronger effect = lower value. 94,000 tested, 2.3% active; in the data active = activity change below about -80%
C diff HTS = C. difficile growth inhibition. growth activity, negative = inhibition, % at 16 µg/mL (by protocol). 86,000 tested, 0.25% active. AID 1259249. Clostridium difficile clinical isolate growth, OD600, 24 h; stronger effect = lower value;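 active = mean growth activity at or below -80% and every replicate also at or below -80%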;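 note: 0% = DMSO wells and -100% = levofloxacin 16 µg/mL wells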
Tcruzi prolif = inhibitors of T. cruzi proliferation; AID 624255; inhibition, % at 8.34 µM; T. cruzi beta-gal in NIH3T3, GalScreen luminescence, 90 h; 77,000 tested, 5.9% active;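 active = mean inhibition above about 93%, with at least 55% of replicates each passing it, limit read from the data, passing the limit was not always enough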
* = called active by the depositor; / = no result given.

SMILES	Pf Dd2 inh	C diff HTS	Tcruzi prolif
CC(C)NC(=O)Nc1ccc2c(c1)C(=O)N([C@@H](C)CO)C[C@@H](C)[C@H](CN(C)CC1CC1)OCCCC[C@@H](C)O2	2	-1	50
COc1ccccc1C#Cc1ccc([C@H]2[C@@H](C#N)N(C(=O)C3CC3)[C@H]2CO)cc1	-85*	5	91
C[C@H]1CN([C@@H](C)CO)C(=O)c2cc(NC(=O)Nc3cccc4ccccc34)ccc2O[C@@H]1CN(C)Cc1ccc(C(=O)O)cc1	1	0	/
C[C@H](CO)N1C[C@H](C)[C@@H](CN(C)Cc2ccccc2)Oc2cc(-c3ccccc3)ccc2S1(=O)=O	-41	15	67
COc1ccc(CN(C)C[C@@H]2OCCCC[C@H](C)Oc3ccc(NC(=O)Nc4ccc(OC)cc4)cc3C(=O)N([C@@H](C)CO)C[C@H]2C)cc1	-61	/	-2
C[C@@H]1CCCCO[C@@H](CN(C)S(=O)(=O)c2ccccc2)[C@@H](C)CN([C@@H](C)CO)C(=O)c2cc(NC(=O)Nc3ccc(F)cc3)ccc2O1	-81*	8	87
C[C@H](CO)N1C[C@H](C)[C@@H](CN(C)S(=O)(=O)c2ccc(F)cc2)Oc2ncc(C#CC3CCCCC3)cc2C1=O	-39	5	86
COc1cccc(S(=O)(=O)N(C)C[C@H]2OCc3ccccc3-c3c(n(C)c4ccccc34)C(=O)N([C@H](C)CO)C[C@H]2C)c1	-43	-1	0
C[C@H]1CN([C@@H](C)CO)C(=O)Cc2cc(NC(=O)C3CC3)ccc2O[C@H]1CN(C)Cc1ccc(C(F)(F)F)cc1	-80*	8	37
C[C@H](CO)N1C[C@H](C)[C@H](CN(C)C(=O)C2CCCCC2)Oc2cc(Br)ccc2S1(=O)=O	-4	7	30
C[C@H]1CN([C@@H](C)CO)S(=O)(=O)c2ccc(C#Cc3ccccn3)cc2O[C@@H]1CN(C)Cc1ccccc1	-43	-12	75
COc1ccc(S(=O)(=O)N(C)C[C@@H]2OCCCC[C@@H](C)Oc3ccc(NC(=O)c4ccccc4)cc3C(=O)N([C@H](C)CO)C[C@H]2C)cc1	-85*	15	87
COc1ccc(NC(=O)Nc2ccc3c(c2)CC(=O)N([C@@H](C)CO)C[C@H](C)[C@@H](CN(C)C(=O)Nc2ccc(F)cc2)O3)cc1	-85*	-4	41
CS(=O)(=O)N1[C@H](CO)[C@H](c2ccc(C#Cc3cccc(F)c3)cc2)[C@@H]1C#N	-1	15	89
C[C@H]1CN([C@@H](C)CO)C(=O)Cc2cc(NC(=O)Nc3ccc4c(c3)OCO4)ccc2O[C@@H]1CN(C)S(=O)(=O)c1ccccc1	13	9	1
C[C@@H]1CN([C@H](C)CO)C(=O)c2cccc(NS(=O)(=O)c3ccccc3)c2O[C@H]1CN(C)Cc1ccc(Oc2ccccc2)cc1	-86*	15	50
C[C@@H]1CN([C@@H](C)CO)C(=O)c2c(c3ccccc3n2C)-c2ccccc2CO[C@H]1CN(C)S(=O)(=O)c1ccc([N+](=O)[O-])cc1	-76	-28	/
C[C@H]1CN([C@@H](C)CO)S(=O)(=O)c2ccc(C3=CCCCC3)cc2O[C@H]1CN(C)C(=O)Nc1ccc2c(c1)OCO2	-41	13	/
COc1ccc(CN(C)C[C@@H]2Oc3c(NS(C)(=O)=O)cccc3C(=O)N([C@H](C)CO)C[C@H]2C)cc1	-10	1	-41
COc1ccc(S(=O)(=O)Nc2cccc3c2O[C@H](CN(C)Cc2ccc(C(=O)Nc4ccccc4N)cc2)[C@H](C)CN([C@H](C)CO)C3=O)cc1	-87*	11	90
CN1c2ccc(-c3cccc(C#N)c3)cc2[C@@H]2[C@@H](CCN2S(=O)(=O)c2cccc(F)c2)[C@@H]1CO	28	4	25
C/C=C/c1ccc2c(c1)O[C@H](CN(C)C(=O)c1ccc3c(c1)OCO3)[C@H](C)CN([C@@H](C)CO)S2(=O)=O	-9	-4	77
C[C@@H]1CCCCO[C@@H](CN(C)C(=O)Nc2ccc3c(c2)OCO3)[C@H](C)CN([C@@H](C)CO)C(=O)c2cc(NC(=O)Nc3ccc(F)cc3)ccc2O1	4	2	33
C[C@H](CO)N1C[C@H](C)[C@@H](CN(C)Cc2ccc(Cl)c(Cl)c2)OCCCC[C@H](C)Oc2ccc(NC(=O)CCC(F)(F)F)cc2C1=O	2	8	80
COc1ccccc1CN1[C@H](CO)[C@@H]2c3ccccc3N(C(=O)C3CCC3)C[C@@H]21	-1	-3	-7
SMILES	Pf Dd2 inh	C diff HTS	Tcruzi prolif
C[C@H](CO)N1C[C@H](C)[C@@H](CN(C)C(=O)Nc2cccc3ccccc23)Oc2ccc(NC(=O)Nc3cccc4ccccc34)cc2CC1=O	-89*	1	/
COc1ccccc1C#Cc1ccc2c(c1)[C@H]1[C@H](CCN1C(=O)c1ccncc1)[C@@H](CO)N2	-22	57	/
COc1cccc(S(=O)(=O)N2CCC3(CC2)CN[C@H](CO)c2[nH]c4cc(OC)ccc4c23)c1	-88*	-3	/
COc1ccccc1NC(=O)N1CCCCN2[C@@H](CO)[C@@H](c3ccc(-c4ccc(C)cc4)cc3)[C@@H]2C1	-62	52	94
C[C@H]1CN([C@@H](C)CO)C(=O)Cc2cc(NC(=O)C3CC3)ccc2O[C@@H]1CN(C)C(=O)Nc1ccccc1	15	-2	/
CCCNC(=O)C[C@@H]1CC[C@@H]2[C@@H](COc3ccc(NC(=O)C4CCOCC4)cc3C(=O)N2C)O1	2	-14	94
CCCNC(=O)N1C[C@@H](O)COC[C@@H]2O[C@@H](CC(=O)N3CCOCC3)CC[C@H]21	-16	/	9
CCOC(=O)N(C)C[C@@H]1OCc2cn(nn2)CCCC(=O)N([C@@H](C)CO)C[C@@H]1C	24	-2	31
COc1ccc(S(=O)(=O)N(C)C[C@H]2OCc3ccccc3-c3c(n(C)c4ccccc34)C(=O)N([C@@H](C)CO)C[C@@H]2C)cc1	-86*	/	60
O=C(Nc1ccc(-c2ccccc2)cc1)[C@H]1[C@H](CO)[C@H]2Cn3c(cccc3=O)[C@H]2N1CC1CCOCC1	-19	-9	63
CO[C@@H]1CN(C)C(=O)c2ccc(NC(=O)c3ccc(F)cc3)cc2OC[C@@H](C)N(C(=O)c2ccc(F)cc2)C[C@@H]1C	-88*	/	60
Cc1ccc(S(=O)(=O)N[C@H]2CC[C@@H](CCn3cc(C4(O)CCCC4)nn3)O[C@H]2CO)cc1	-13	1	-31
COc1ccc2c3c([nH]c2c1)[C@@H](CO)NCC31CCN(C(=O)C2CCOCC2)CC1	-82*	4	/
COc1ccc2c3c(n(C)c2c1)[C@H](CO)N(C(=O)Nc1ccc(F)cc1)CC31CCN(Cc2ccccn2)CC1	-89*	-4	/
O=C(C[C@@H]1C=C[C@@H](NS(=O)(=O)c2ccccc2)[C@@H](CO)O1)N1CCC(Cc2ccccc2)CC1	-13	-1	/
COc1ccc(NC(=O)Nc2ccc3c(c2)C(=O)N([C@H](C)CO)C[C@H](C)[C@H](CN(C)C(=O)Nc2ccc(C(F)(F)F)cc2)O3)cc1	-49	/	-55
CCCC(=O)Nc1ccc2c(c1)C(=O)N(C)[C@H]1CC[C@H](CC(=O)NCCN3CCCCC3)O[C@H]1CO2	16	-5	-22
